Bioassay records: PubChem BioAssay, National Center for Advancing Translational Sciences (NCATS)
Sampled rows, rich in hits. Any-hit rate of the full collection: about 6.4%.
KinaseGlo FLuc = Counterscreen for Luciferase (Kinase-Glo TM) Inhibition; Luciferin 4-monooxygenase (Photuris pensylvanica), Q27757; Kinase-Glo luciferase, ATP luminescence, 8 min; Potency, µM (doses to about 38.3 µM), hits mostly inhibitors; 0.28% of 200,000 active; AID 1379, 2008; note: nearly all actives have a fitted effect of over 60% in size
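Compounds were added to a substrate mix at pH 7.2 (50 mM imidazole, 10 uM ATP, within the enzyme's linear range), followed by Kinase-Glo detection reagent; luminescence was measured after 8 minutes at ambient temperature.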
RORgamma inh = qHTS for inhibitors of ROR gamma transcriptional activity | Drosophila S2 Gal4-RORgamma UAS-luciferase reporter, 20 h | 5.4% of 310,000 active | AID 2551, 2010 | Potency, µM (titrated, usually from 53.6 µM), hits mostly inhibitors; note: nearly all actives have a fitted effect of over 60% in size
Target sequence (P51450 whole entry, looked up, the tested form may be a part): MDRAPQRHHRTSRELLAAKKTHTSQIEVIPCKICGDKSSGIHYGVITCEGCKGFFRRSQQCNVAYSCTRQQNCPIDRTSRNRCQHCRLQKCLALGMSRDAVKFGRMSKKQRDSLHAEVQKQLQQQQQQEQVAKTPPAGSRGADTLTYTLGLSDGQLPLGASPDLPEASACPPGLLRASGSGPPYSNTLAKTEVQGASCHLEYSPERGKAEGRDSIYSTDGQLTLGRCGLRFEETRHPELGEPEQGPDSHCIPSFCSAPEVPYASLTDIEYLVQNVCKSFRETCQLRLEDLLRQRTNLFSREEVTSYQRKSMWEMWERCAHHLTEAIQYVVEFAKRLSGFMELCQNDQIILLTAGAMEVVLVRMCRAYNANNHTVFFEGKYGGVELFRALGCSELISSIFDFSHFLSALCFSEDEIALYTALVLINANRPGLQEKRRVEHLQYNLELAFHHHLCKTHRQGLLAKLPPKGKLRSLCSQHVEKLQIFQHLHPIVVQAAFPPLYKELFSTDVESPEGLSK
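In this cell-based reporter format, copper sulfate (700 uM final) drives Gal4–ROR gamma fusion expression from a metallothionein promoter in Drosophila Schneider cells; compounds preincubated 1 hr, reporter read after 20 hr at ambient temperature.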
VP16 counter = VP16 counterscreen qHTS for inhibitors of ROR gamma transcriptional activity; AID 2546, 2010; Potency, µM (highest dose often 53.6 µM), actives largely listed as inhibitors; Drosophila S2 Gal4-VP16 UAS-luciferase, luminescence, 20 h; 3.5% of 310,000 active;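 note: Gal4-VP16 expression switched on by copper sulfate through the metallothionein promoter; nearly all actives have a fitted effect of over 50% in size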
Hits are given with their value; . = inactive; ? = inconclusive; / = no result shown; ! = repeats disagree; [ ] = dose if it differs, or a comment. Calls come from the whole dose curve; as a rule, active = well fitted curve in the direction sought with a large enough effect; inconclusive = small, poorly fitted or top-dose-only effect, or another doubt; inactive = no such curve, though single readings can be large; an effect the other way counts as inactive or inconclusive.

SMILES | KinaseGlo FLuc | RORgamma inh | VP16 counter
Cc1nn(CCCC(=O)Nc2nccs2)c(C)c1[N+](=O)[O-] | . | . | .
COc1ccc(NC(=O)Cc2nnc(SCC(=O)Nc3ccccc3)n2C)cc1 | / | . | .
O=C1c2ccccc2C(=O)N1Nc1ccccc1 | . | . | .
c1ccc2c(c1)ncn2CCN1CCCCC1 | . | . | .
O=C(/C(N=Nc1cccc([N+](=O)[O-])c1)=C(/O)c1ccc(Br)cc1)C(F)(F)F | / | 7.9µM | 4.5µM
CCSc1cnc(-c2ccccc2)n1CC | . | 13µM | .
COc1ccc(-c2nc(C(F)(F)F)c(OC)o2)cc1OC | . | . | .
CCOC(=O)c1sc(NC(=S)NC(=O)C23CC4CC(CC(C4)C2)C3)cc1C | . | 6.3µM | 10µM
Nc1ccc(C(=O)NC2CCSc3ccccc32)cc1[N+](=O)[O-] (stereo not given) | / | ? | 7.9µM
COCc1cc(=O)n2[nH]c(-c3ccc(C)cc3)cc2n1 | . | . | .
COC(=O)Nc1cc(C)nc2ccccc12 | . | ? | .
COCc1cc(CN2CCN(C)CC2)c(O)c2ncccc12 | . | 3.2µM | 5.6µM
Nc1nonc1-n1nnc(C(=O)N/N=C/c2ccc(F)cc2)c1-c1cccs1 | / | . | .
Cc1ccc2oc(C(Cl)(Cl)Cl)cc(=O)c2c1 | . | 5µM | ?
CC(=O)c1ccc(S(=O)(=O)N2CCN(S(=O)(=O)c3ccccc3C(F)(F)F)CC2)cc1 | / | . | .
Cc1cc(OCc2ccc(C(=O)NN=C3CCCC3)cc2)ccc1Cl | . | . | .
CCOCCCNC(=S)NNC(=O)CCn1nc(C)c(Br)c1C | . | 1.41µM | 3.16µM
CCOc1ccc(NC(=O)CN(c2ccc(OC)c(OC)c2)S(=O)(=O)c2ccc(C)cc2)cc1 | / | . | .
Nc1cc(=O)[nH]c(SCc2nc3ccccc3n2Cc2ccccc2)n1 | . | . | .
CC(=O)c1ccccc1NC(=O)COC(=O)c1ccc2c(c1)nc(C)n2-c1ccccc1 | . | . | .
Clc1ccccc1N=C1NN=C(c2cccs2)CS1 | . | 11µM | ?
Cc1ccc(CNC(=O)c2ccc(COc3ccccc3)cc2)cc1 | . | . | .
O=C(N/N=C\C=C\c1ccc(Br)cc1)c1ccc2c(c1)OCO2 | / | 13µM | 4.5µM
CCc1ccccc1NC(=S)N(CCc1ccncc1)C(C)C | / | ? | .
COC(=O)C1=C(C)N(C)C(=S)NC1c1c(OC)ccc2ccccc12 (stereo not given) | . | 7.94µM | ?
SMILES | KinaseGlo FLuc | RORgamma inh | VP16 counter
CCCn1nnc(NC(=O)c2ccc3ccccc3c2)n1 | . | . | .[10 µM]
O=C(NNC(=S)NC(=O)c1ccccc1[N+](=O)[O-])c1ccccc1O | . | . | .
CC(CCN1CCN=C1Nc1ccccc1)c1ccccc1 (stereo not given) | / | . | .
CC[C@H](C)[C@H](NC(=O)[C@H](Cc1ccc(O)cc1)NC(=O)[C@H](Cc1cnc[nH]1)NC(=O)[C@H](CCCNC(=N)N)NC(=O)[C@H](CC(C)C)NC(=O)[C@H](C)NC(=O)[C@H](CO)NC(=O)[C@H](Cc1ccc(O)cc1)NC(=O)[C@H](Cc1ccc(O)cc1)NC(=O)[C@H](CCCNC(=N)N)NC(=O)[C@H](C)NC(=O)[C@H](CCSC)NC(=O)[C@H](CC(=O)O)NC(=O)[C@H](CCC(=O)O)NC(=O)[C@H](C)NC(=O)[C@@H]1CCCN1)C(=O)N[C@@H](CC(N)=O)C(=O)N[C@@H](CC(C)C)C(=O)N[C@H](C(=O)N[C@H](C(=O)N[C@@H](CCCNC(=N)N)C(=O)N[C@@H](CCC(N)=O)C(=O)N[C@@H](CCCNC(=N)N)C(=O)N[C@@H](Cc1ccc(O)cc1)C(N)=O)[C@@H](C)O)[C@@H](C)CC | / | . | .
CCC(c1nnc(SCC(=O)Nc2nnc(-c3ccccc3)o2)n1Cc1ccccc1)N(C)C (stereo not given) | . | 8.91µM | ?
CC(NC(=O)CCNS(=O)(=O)c1cccc2nonc12)c1ccccc1 (stereo not given) | / | . | .
CC(NC(=O)c1ccc(F)cc1)c1nc2ccccc2n1Cc1ccccc1F (stereo not given) | . | 17.8µM | .
O=C(CCn1c(=S)oc2ccccc21)NCCC1=CCCCC1 | / | . | .
O=C(COc1ccccc1)N1CCN(C(=O)c2cccs2)CC1 | . | . | .
Cc1cccc(N2CCN(C(=O)CCC(=O)N3CC(C)Oc4ccccc43)CC2)c1C (stereo not given) | / | ? | .
CC(=O)c1cccc(NC(=S)NC(=O)c2ccccc2Br)c1 | . | 11µM | .
O=C(CC1CCC1)NC(c1ccccc1)c1ccccc1 | . | . | .[10 µM]
COc1ccccc1OCC(=O)N/N=C/c1cccc2cccnc12 | / | 17.8µM | ?
Clc1ccc2[nH]c3c(NCCN4CCOCC4)ncnc3c2c1 | . | .[0.365 µM] | /
CC1(C)CC(=O)C2=C(C1)Nc1ccccc1NC2 | . | 12.6µM | .
Cc1ccc(Cl)cc1NC(=O)Nc1cccs1 | . | 14µM | .
O=c1c(Cl)c(Cl)cnn1Cc1ccccc1Cl | . | 1.12µM | ?
O=C(Nc1cccc(Cl)c1N1CCOCC1)c1ccc(Br)o1 | / | . | .
S=C(NCCc1ccccc1)Nc1ccccc1N1CCOCC1 | . | . | ?
COc1ccc(CN2CCC(=O)N([C@H](CO)CC(C)C)CC2)cc1 | / | . | .
CCOc1ccccc1C(=O)NCC(=O)OCCOc1cccc(Cl)c1 | / | . | .
S=C=Nc1ccc(N=C=S)cc1 | / | . | .
CC(=O)CSCc1ccccn1 | .[7.66 µM] | / | /
CC(C)[C@H](NC(=O)C1CC(=O)N(c2ccc3c(c2)OCO3)C1)C(=O)NC1CCCC1 (stereo not given in full) | / | ? | .
O=C(/C=C/c1ccccc1)NC(=O)c1ccccc1O | / | . | ?
SMILES | KinaseGlo FLuc | RORgamma inh | VP16 counter
Cc1ncsc1CCC(=O)N1CCCC(Nc2ccc(C(C)C)cc2)C1 (stereo not given) | / | . | .
COc1ccc(OC)c(NC(=O)C(C)N2c3cccc4cccc(c34)S2(=O)=O)c1 (stereo not given) | / | . | .
Cc1ccc(C(=O)/C=C/c2ccc3c(c2)OCCO3)c(O)c1 | / | . | .
N#CCOC(=O)C1CSC2(c3ccc(Br)cc3)CCC(=O)N12 (stereo not given) | . | . | .
CCCc1c(C(=O)N/N=C/C(C)=C/c2ccco2)nnn1-c1nonc1N | / | . | .
Cc1ccc(-c2noc(CSc3ccccc3)n2)cc1 | . | ? | 2µM
Cc1ccc(SCc2cn3ccccc3n2)cc1 | / | 10µM | ?
Cc1cccc(C(C)Nc2ccc([N+](=O)[O-])cn2)c1 (stereo not given) | . | . | .
CCCCCCCCC/C(=N\O)c1ccccn1 | . | 3.5µM | 11µM
O=C(CCc1nnc(CCC2CCCCC2)o1)NCCc1cccnc1 | . | . | ?
CCOc1cc(C(=O)NCCC(=O)N2CCC3(CC2)NCCc2[nH]cnc23)cc(OCC)c1OCC | / | . | .
N#Cc1ccc(NC(=O)CN2C(=O)NC3(CCCC3)C2=O)cc1 | / | . | .
O=C(N/N=C/c1ccco1)c1ccc(OCc2ccccc2)cc1 | / | . | .
O=C(Nc1nc(N2C(=O)c3ccccc3C2=O)n(-c2ccccc2)n1)c1ccc(Cl)cc1 | . | 14µM | ?
CCCCCCCCCCCCCCCCCC(=O)OC(CC(=O)O)C[N+](C)(C)C (stereo not given) | . | / | /
Cc1nn(C2CCCO2)c(=O)nc1N (stereo not given) | . | . | .
